Reference: PubChem BioAssay AID1159580 (chemical genetic matrix, 2015)
The campaign covered roughly 5,500 compounds. About 2,000 (36%) were called active. Roughly 18% stayed inconclusive and do not appear here. Cut-off read from the data, not from the text of the source: active = normalized growth mostly below about 0.91 (no sharp cut-off); inconclusive = no clear call, values can overlap the other calls; inactive = mostly above about 0.92. The list shows a part of the results.

Test: chemical genetic growth profiling, strain panel (AID 1159580);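 note: tested at 20 µM; growth read once vehicle control cultures reached saturation at 30 °C; 1 = growth at the plate median or of vehicle wells; lower values mean less growth of the strain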
Details: S. cerevisiae deletion strains, growth OD

Measured: normalized growth

CC(=O)OCCCCN1C(=O)c2ccccc2C1=O
inactive: locus YAL013W, strain DEP1, active compounds read low 0.995 | locus YBR229C, strain ROT2, active compounds read low 1 | locus YCL061C, strain MRC1, active compounds read low 0.986 | locus YDL101C, strain DUN1, active compounds read low 1.04 | locus YDL134C, strain PPH21, active compounds read low 1 | locus YDR150W, strain NUM1, active compounds read low 0.988 | locus YEL061C, strain CIN8, active compounds read low 0.995 | locus YGR078C, strain PAC10, active compounds read low 1.01 | locus YHR030C, strain SLT2, active compounds read low 0.943 | locus YHR087W, strain rtc3, active compounds read low 1.01 | locus YJL187C, strain SWE1, active compounds read low 1 | locus YJR043C, strain POL32, active compounds read low 0.997 | locus YJR075W, strain HOC1, active compounds read low 0.977 | locus YKL190W, strain CNB1, active compounds read low 0.999 | locus YLR039C, strain RIC1, active compounds read low 1.02 | locus YLR058C, strain SHM2 (second series), active compounds read low 0.994 | locus YLR085C, strain ARP6, active compounds read low 0.967 | locus YLR262C, strain YPT6, active compounds read low 1.02 | locus YML094W, strain GIM5, active compounds read low 1.05 | locus YMR219W, strain ESC1, active compounds read low 1 | locus YMR263W, strain SAP30, active compounds read low 0.996 | locus YNL153C, strain GIM3, active compounds read low 1.02 | locus YNL298W, strain CLA4 (second series), active compounds read low 0.983 | locus YNL322C, strain KRE1, active compounds read low 1 | locus YNR030W, strain Alg12, active compounds read low 0.995 | locus YOL006C, strain TOP1, active compounds read low 0.993 | locus YPL055C, strain LGE1, active compounds read low 1 | locus YPL241C, strain CIN2, active compounds read low 1.05 | locus YPR135W, strain CTF4, active compounds read low 0.975
